Source: PubChem
APP 5UTR inh: APP translation inhibition | SH-SY5Y APP 5'UTR-luciferase reporter, luminescence | inhibition, % at 2 µM | hit rate 0.82% among 190,000 | AID 1285;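 active means inhibition above a set limit, derived from the sample mean plus 3 SD, cut at about 45% in these data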
KLF5 inhibitor: suppresses KLF5 promoter-driven expression; hit rate 0.23% among 290,000; DLD-1 KLF5 promoter-luciferase reporter, luminescence; inhibition, % at 5 µM; AID 1700;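 active means inhibition above a per-plate limit of that plate's mean compound inhibition plus 3 SD, cut at about 60% in these data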;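 further: 0% = DMSO wells and 100% = LY294002 at 200 µM; higher means less KLF5 promoter-driven luciferase light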
aSyn UTR inh: 5' untranslated region of α-synuclein, MLPCN primary screen; hit rate 0.82% among 300,000; alpha-synuclein 5'UTR reporter, inhibitor activity; inhibition, % (tested at 7.5 µM); in the data active means inhibition above about 60%;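 further: H4 neuroglioblastoma cells stably carrying SNCA 5'UTR luciferase fusion; 0% = DMSO wells and 100% = positive control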
Ba/F3 V617F tox: lowers viability of Ba/F3 cells expressing EpoR and JAK2V617F. ATP luminescence. inhibition, % at 5.6 µM. hit rate 1.1% among 220,000. AID 1446;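 active means inhibition above the campaign mean plus 3 SD over all tested compounds, cut at about 24% in these data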;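 further: cytokine-independent growth of Ba/F3 cells driven by EpoR plus mutant JAK2; 0% = DMSO-treated cells and 100% = JAK inhibitor I control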
BaF3 parental: reduces parental Ba/F3 cell viability, JAK2V617F counter-screen; hit rate 1.1% among 220,000; CellTiter-Glo ATP luminescence; inhibition, % at 5.6 µM;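 active means inhibition above a per-campaign cutoff, the mean inhibition of all tested compounds plus 3 SD, cut at about 27% in these data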;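 further: 0% = DMSO wells and 100% = JAK Inhibitor I control wells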
IEC-6 cytotox: counter-screen for KLF5 inhibitors: cytotoxicity in IEC-6 cells; IEC-6 cytotoxicity, luminescence viability; inhibition, % at 5 µM; hit rate 0.78% among 290,000; AID 1825; in the data active means inhibition above about 22%;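 further: 0% = plate median of test compound wells and 100% = cytotoxic reference compound wells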
The depositor's hits bear a star; . = no result given. Compounds with a hit are over-represented: about 2.2% of the library has one in this group of screens.

SMILES	APP 5UTR inh	KLF5 inhibitor	aSyn UTR inh	Ba/F3 V617F tox	BaF3 parental	IEC-6 cytotox
O=S(=O)(NCC1CCCO1)c1ccc(-c2ccc(S(=O)(=O)NCC3CCCO3)cc2)cc1 (configuration not stated)	6.3	35.4	-21.9	52.4*	80.0*	3.1
Nc1nc(SCc2ccc([N+](=O)[O-])cc2)nc2nc3c(cc12)CCCC3	3.8	35.8	9.3	5.0	8.3	6.6
O=C1c2ccccc2NC(c2ccccc2)N1Cc1ccccc1 (configuration not stated)	.	.	-17.0	.	.	.
Cc1cc(OCC(=O)N(C)C2CCCCC2)ccc1Cl	-142.1	-168.8	17.9	-2.0	4.5	-3.1
Cn1c(=O)c2c(nc(NCCc3ccccc3)n2Cc2ccc(F)cc2)n(C)c1=O	9.7	-11.5	27.6	-2.4	3.6	10.5
COc1ccc(C(=O)N/C(=C/c2cccnc2)C(=O)NCc2ccco2)cc1OC	.	-28.5	-3.4	-0.2	4.0	3.0
O=C(COc1ccc([N+](=O)[O-])cc1)NCc1cccnc1	-24.6	-63.3	-19.8	1.4	10.4	-2.1
Cc1ccc(S(=O)(=O)CC(=O)Nc2ccccn2)cc1	.	-11.6	13.1	.	.	-5.1
CC(C)(C)C(=O)NC(=S)Nc1cccc(C(=O)O)c1	-85.9	-182.2	-160.7	1.3	10.4	-4.5
Cc1cc(Nc2ccccc2)nc(NCc2ccccc2)n1	2.4	-13.0	0.0	9.2	15.5	13.4
Cc1ccc(C(=O)N2CCOCC2)c(F)c1F	28.5	-16.4	17.1	2.5	90.1*	-0.6
C=CCSc1nc2ccccc2n1C(=O)/C=C/c1cc(OC)c(OC)c(OC)c1	57.6*	5.4	-172.3	2.3	0.9	3.7
Cc1ccnc(NC(=O)CCC(=O)c2cccs2)c1	.	.	84.0*	.	.	.
CCN1CNC(=S)N(c2cccc(C)c2C)C1	-18.9	-18.2	2.0	-0.2	7.6	-4.7
COc1ccc(OC)c(Nc2nc(NCCCN(C)C)nc(N)c2[N+](=O)[O-])c1	.	-1.6	24.4	58.0*	49.9*	9.2
CC(C)(C)c1cc(CCC(=O)NNC(=S)NC(=O)c2ccccc2)cc(C(C)(C)C)c1O	44.4	-15.8	65.8*	-0.8	7.1	2.3
CCn1c(=NC(=O)CS(=O)(=O)c2ccccc2)sc2cccc(OC)c21	.	.	-12.4	.	.	.
COc1cc2c(cc1O)CC[C@@H]1[C@@H]2CC[C@]2(C)[C@@H](O)CC[C@@H]12	92.9*	56.6	75.3*	75.7*	78.4*	73.9*
COc1cc(C2C(C#N)=C(N)Oc3cc(O)ccc32)cc(OC)c1OC (configuration not stated)	94.5*	4.1	58.2	-2.3	1.2	0.0
O=C(O)c1ccc(C2NCC(c3ccccc3Cl)c3c2[nH]c2ccccc32)cc1 (configuration not stated)	5.1	-19.3	13.3	-2.4	1.1	4.5
CCCC(=O)Nc1ccc(C(=O)N/N=C/c2ccc([N+](=O)[O-])o2)cc1	96.2*	-18.0	111.1*	1.7	4.2	1.3
CC1(C)Cc2nc(-c3ccccc3)nc(SCC(O)CO)c2CO1 (configuration not stated)	.	-27.1	-0.1	0.7	61.5*	3.2
CCN(CC)S(=O)(=O)c1ccc2oc(Nc3ccc(OC)cc3)nc2c1	.	-27.4	0.8	.	.	4.4
O=C(c1ccc2c(c1)OCO2)N1CCN(c2ncccn2)CC1	-2.9	-15.2	2.2	1.2	3.7	1.8
COC(=O)Cc1c(C)c2ccc(OCc3nn[nH]n3)cc2oc1=O	78.0*	-34.3	7.8	7.2	5.1	-0.1
SMILES	APP 5UTR inh	KLF5 inhibitor	aSyn UTR inh	Ba/F3 V617F tox	BaF3 parental	IEC-6 cytotox
CCCOC(=O)C(C)n1cnc2sc(C)c(C)c2c1=O (configuration not stated)	10.3	-22.2	-13.2	-6.0	46.5*	-0.8
CC(C)C[C@H](NC(=O)[C@@H]1Cc2c([nH]c3ccccc23)C2c3ccccc3C(=O)N21)C(=O)NCC1CCCO1 (some centres not stated)	.	-8.5	-4.0	.	.	7.9
O=c1nc2c(-c3ccccc3F)n[nH]n2c2ccccc12	-5.1	-27.9	-145.8	-0.9	2.3	2.1
CN(C)CC(CCC(CN(C)C)C(=O)c1ccccc1)C(=O)c1ccccc1 (configuration not stated)	.	90.8*	-37.0	99.0*	104.3*	99.9*
COc1cc(-n2c(=O)c3ccccc3n(Cc3cc(=O)n4ccccc4n3)c2=O)cc(OC)c1OC	10.4	-5.9	6.7	-0.6	0.2	4.4
COc1ccc(NS(=O)(=O)c2cc(NC(=O)CC3CCCC3)ccc2N2CCOCC2)cc1	14.1	-15.4	22.9	7.4	32.2*	-4.3
CCCc1cc(N2CCCC(C(=O)Nc3c(OC)cccc3OC)C2)n2ncnc2n1 (configuration not stated)	50.3*	-6.9	26.6	-4.5	3.1	4.5
OC(CNCCc1ccc(Cl)cc1)COCc1ccco1 (configuration not stated)	1.0	-40.7	-11.0	-0.9	93.6*	-4.4
COc1ccc(-n2nc3c(N4CCC(C(=O)NCc5cccc(C)c5)CC4)nnc(C)c3c2C)cc1	.	17.3	69.7*	.	.	9.3
COc1ccc(/C=C2/SC(=S)N(CCC(=O)O)C2=O)cc1	50.4*	26.1	97.5*	-2.1	-2.5	-6.4
Cc1ccc(Cn2ccsc2=NC(=O)COC(=O)c2ccc(O)cc2O)cc1	.	-70.0	-58.6	.	.	-6.1
Cc1ccc(SCCN2CCC(C)CCC2=O)cc1 (configuration not stated)	.	-76.6	-153.3	.	.	0.9
CC(=O)Nc1ccc(NC(=O)c2sc3nc4n(c(=O)c3c2C)CCCCC4)cc1	9.4	-1.7	76.3*	-0.1	5.8	0.8
Nc1nc(Nc2ccc(Cl)cc2)nc2ccccc12	-114.6	32.2	7.6	6.0	4.2	17.0
Cc1nc2ccccc2c2oc(C(=O)NCCCN3CCCC(C)C3)cc12 (configuration not stated)	.	-11.1	-14.2	.	.	1.9
CCn1c2ccccc2c2cc(NC(=O)COc3ccc(OC)cc3)ccc21	2.7	-37.2	14.8	-1.4	3.5	5.0
Cc1ccc(C(=O)Nc2cccc(C(F)(F)F)c2)cc1NC(=O)c1nccnc1N	.	.	78.5*	.	.	.
O=c1oc(-c2ccccc2)nc2ccsc12	.	-13.6	12.3	4.0	39.3*	3.9
COc1cc(C2C(C#N)=C(N)Oc3cc4c(cc32)OCO4)cc(OC)c1OC (configuration not stated)	93.4*	85.7*	111.3*	93.3*	89.4*	85.0*
C=CCSc1nc(=O)n2ccc(C)cc2n1	-1.4	1.8	-54.4	-1.8	3.6	6.1
CCOC(=O)c1nn(-c2ccccc2)c(=O)cc1OCC(=O)Nc1cc(C)ccc1C	.	.	10.6	.	.	.
COc1cccc(C2Nc3ccccc3C(=O)N2Cc2ccccc2)c1 (configuration not stated)	.	.	79.3*	.	.	.
COc1ccc(-c2ccc(CCC(=O)O)n2CC(=O)Nc2cccc(OC)c2)cc1	10.4	4.8	-11.5	-3.9	8.9	-8.3
CN=c1scc(-c2ccco2)n1/N=C/c1ccc(O)c(O)c1	-8.9	-20.9	-242.0	99.6*	53.6*	16.6
